NPR1 antag: antagonists of human natriuretic peptide receptor Npr1 | Potency, µM (top dose mostly 46.3 µM), for the others: at the top dose activity change, negative = inhibition, hits mostly inhibitors | hit rate 1.6% among 76,000 | P16066 | HEK293 hNpr1 GloSensor cGMP, ANP-stimulated luminescence; calls by dose curve; also: % is scaled to controls: 0 for no effect and ±100 for the full control effect; nearly all actives have a fitted effect of over 60% in size
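Compound pre-incubated 30 min at room temperature on GloSensor-loaded HEK293 cells stably carrying hNpr1 and the pGS-40F cGMP biosensor. Stimulation uses hNppA at 0.1 nM final; luminescence is taken at baseline and 20 min post-agonist.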
HEK cytotox: cytotoxic compounds in HEK 293 cells; HEK 293 viability, ATP luminescence (CellTiter-Glo), 48-72 h; Potency, µM (highest dose often 115 µM), inactives show at the top dose activity change, negative = cytotoxicity, most hits filed as inhibitors; hit rate 6.6% among 94,000; AID 1345083; also: % is scaled to controls: 0 for no effect and ±100 for the full control effect; nearly all actives have a fitted effect of over 60% in size
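qHTS cytotoxicity; HEK 293, 250 cells/well; compound pinned; 48 or 72 hr, 37 degree Celsius, 5% CO2, 95% humidity; CellTiter-Glo, 10 min RT; luminescence (ATP).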
FLuc inh-1: Photinus pyralis luciferase inhibition; P08659; purified P. pyralis luciferase, luminescence, biochemical; Potency, µM (doses to about 115 µM), usual class: inhibitors; hit rate 2.5% among 76,000; AID 1347043; also: % is scaled to controls: 0 for no effect and ±100 for the full control effect; nearly all actives have a fitted effect of over 65% in size
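Purified 10nM P. pyralis luciferase with 10uM D-luciferin and 10uM ATP in 50mM Tris acetate pH 7.5, 10mM Mg acetate, 0.01% Tween-20, 0.05% BSA. qHTS titration; luminescence read by CCD imager.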
GPT2 inhibitor: blocks human glutamate pyruvate transaminase 2; Recombinant GPT2, coupled pyruvate oxidase/HRP Amplex Red fluorescence; hit rate 0.25% among 100,000; Potency, µM (top dose mostly 57.7 µM), inactives show at the top dose activity change, negative = inhibition, hits mostly inhibitors; also: % is scaled to controls: 0 for no effect and ±100 for the full control effect; nearly all actives have a fitted effect of over 60% in size
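GPT2 10ng/uL, a-KG 250uM, L-Ala 2mM, HEPES pH7.5 + 0.0001% Tween; 30 min RT. Then Amplex mix (PO/HRP/ThPP), 30 min RT dark, fluorescence. AOA 50uM used as positive control.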
NIH3T3 tox: kills NIH 3T3 cells; NIH 3T3 viability, CellTiter-Glo ATP luminescence, 48-72 h; Potency, µM (titrated, usually from 96.7 µM), for the others: at the top dose activity change, negative = cytotoxicity, actives largely listed as inhibitors; hit rate 4.3% among 94,000; also: % is scaled to controls: 0 for no effect and ±100 for the full control effect; nearly all actives have a fitted effect of over 55% in size
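Cytotoxicity is measured as loss of cellular ATP: NIH 3T3 cells (400/well) are exposed to compound for 48 or 72 hr at 37 °C, then CellTiter-Glo luminescence is imaged after 10 min at room temperature.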
FLuc SDR -ATP: binders stabilizing firefly luciferase, without ATP; Purified FLuc-C-HiBiT, Nano-Glo HiBiT luminescence, no ATP; shares compounds with FLuc inh-1; Potency, µM (top dose mostly 32.7 µM), without a hit: top-dose activation (signal gain), hits mostly activators; hit rate 7.8% among 1,300; also: nearly all actives have a fitted effect of over 55% in size
FLuc SDR ATP: binders stabilizing firefly luciferase, plus ATP | shares compounds with FLuc inh-1 | purified FLuc-C-HiBiT + ATP, HiBiT complementation luminescence | Potency, µM (series often up to 32.7 µM), inactives show top-dose activation (gain of signal), usual class: activators | hit rate 8.7% among 1,300 | AID 1963319;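 also: signal reports ligand binding via conformational change of the enzyme rather than luciferase catalysis; % of control where 0% means no effect; nearly all actives have a fitted effect of over 55% in size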
FLuc inh-2: blocks firefly luciferase enzymatic activity. hit rate 42% among 1,300. Potency, µM (doses to about 32.7 µM), for the others: top-dose activity change, negative = inhibition, actives largely listed as inhibitors. purified FLuc-C-HiBiT enzyme, luciferin luminescence. shares compounds with FLuc inh-1; also: % is scaled to controls: 0 for no effect and ±100 for the full control effect; nearly all actives have a fitted effect of over 70% in size
* hit, by the source's call; i = inactive; ? = inconclusive; . = not tested or not shown; [ ] = remark or other dose. Sampled rows, rich in hits. Any-hit rate of the full collection: about 10%. Unless noted, calls follow the shape of the dose curve; as a rule, active = well fitted curve in the direction sought with a large enough effect; inconclusive = small, poorly fitted or top-dose-only effect, or another doubt; inactive = no such curve, though single readings can be large; an effect the other way counts as inactive or inconclusive. Potency is read from the fitted curve at half-maximal effect.

SMILES	NPR1 antag	HEK cytotox	FLuc inh-1	GPT2 inhibitor	NIH3T3 tox	FLuc SDR -ATP	FLuc SDR ATP	FLuc inh-2
Cn1nc(-c2ccc3c(c2)OCCO3)nc1N1CCCCC1	?	-4%	4µM*	i	?	?	?	9.9µM*
Clc1cccc(Nc2cc3c(cn2)CN(Cc2cccnc2)CCN3)c1	?	32µM*	1.3µM*	?	?	?	?	13µM*
Cc1ccc(-c2cc3c(=O)n(CCNC(=O)c4ccoc4)ccn3n2)cc1C	-12%	?	7.1µM*	1%	?	25%	17%	?
Cn1ncc2c(C(=O)N3CCCCC3)cc(-c3ccccc3C(F)(F)F)nc21	.	?	.	.	-38%	.	.	.
N#Cc1ccc(CN2CCCCCCNC(=O)CC2)cc1	-2%	-15%	i	i	-6%	.	.	.
O=C(O)c1cccc(-c2noc(-c3ccc(C(F)(F)F)cc3)n2)c1	.	.	.	.	.	7µM*	0.0062µM*	0.0035µM*
COc1ccc(CC(=O)Nc2ccc(-c3nc4ccccc4s3)c(C)c2)cc1OC	.	.	.	.	.	19%	14%	-13%
COc1cccc(C(=O)N2CCC(N3CCCNC3=O)CC2)c1	0%[70.6 µM]	-2%[172 µM]	i	i	5%[138 µM]	.	.	.
Cc1ccc(-n2ncc3c(N4CCCCC4)ncnc32)cc1Cl	.	.	.	.	.	8.8µM*	1.8µM*	0.79µM*
COc1cccc(-c2ccc(CN3CCCC3C(=O)NCc3ccccc3F)cc2)c1 (stereo unspecified)	.	?	.	-1%	?	.	.	.
CC1=NS(=O)(=O)N(Cc2ccccc2)C=C1C(=O)OCc1noc(C2CCCC2)n1	-25%	?	i	-7%	?	.	.	.
CCc1cccc(NC(=O)N2CCCC2c2nncn2C2CCCC2)c1 (stereo unspecified)	-7%	12%	i	i	?	.	.	.
CC12CCC(C(OC3OC(COC4OCC(O)(CO)C4O)C(O)C(O)C3O)C1)C(C)(C)O2 (stereo unspecified)	.	.	.	i	.	.	.	.
Cc1ccc(C(=O)N2CCCC(n3cc(-c4nc(C5CC5)no4)nn3)C2)s1 (stereo unspecified)	-8%	?	i	i	-27%	.	.	.
NC(=O)c1cccc(-c2cc3c(cn2)CN(Cc2ccccc2)CCN3)c1	-2%[70.6 µM]	?	14µM*	3%[88.5 µM]	-20%[138 µM]	17%[49.3 µM]	12%[49.3 µM]	?
CN(CCc1ccccn1)c1ccc(-c2nc(COc3ccccc3)no2)cn1	?	35µM*	8.9µM*	?	?	13%	15%	?
CCOc1ccc(-c2cc3c(=O)n(CCNC(=O)c4ccncc4)ccn3n2)cc1	-17%	?	6.3µM*	-1%	-6%	?	?	3.5µM*
CCC(COC)NC(=O)c1ccccc1OC1CCN(C(=O)COC)CC1 (stereo unspecified)	-4%	-6%	i	4%	i	.	.	.
N#Cc1ccc(C(=O)N2CCN(C(=O)c3nnn4c3COC(c3ccc(F)cc3)C4)CC2)cc1 (stereo unspecified)	-26%	?	i	-1%	?	.	.	.
O=C(Nc1ccc(F)c(Cl)c1)C1CCN(C(=O)c2ncn3c2COC(c2ccccc2)C3)CC1 (stereo unspecified)	?	7%	1.8µM*	i	i	13%	0.7µM*	0.99µM*
COCCN1C(=O)CS(=O)(=O)C12CCN(C(=O)c1cc(F)ccc1Cl)CC2	11%	-36%	i	i	-5%	.	.	.
Cn1ccc(NC(=O)[C@@H]2C[C@@H](c3ccc(F)cc3)N(CCOc3ccccc3)C2)n1	-29%[70.6 µM]	?	i	-6%[88.5 µM]	?	.	.	.
CCNC(=O)N1Cc2[nH]cnc2C[C@H]1c1nc(-c2ccc(F)c(Cl)c2)no1	-23%[70.6 µM]	?	i	-8%[88.5 µM]	?	.	.	.
CN1CCCCCCN(S(C)(=O)=O)CCC1=O	5%	2%	i	-3%	-11%	.	.	.
Cc1cccn2c(=O)c(C(=O)NCCc3ccccc3)cnc12	.	.	.	.	.	?	?	7µM*
SMILES	NPR1 antag	HEK cytotox	FLuc inh-1	GPT2 inhibitor	NIH3T3 tox	FLuc SDR -ATP	FLuc SDR ATP	FLuc inh-2
COc1ccc(NC(=O)C2CCN(C(=O)c3ncn4c3COC(c3ccccc3)C4)CC2)cc1Cl (stereo unspecified)	?	1%	1.3µM*	1%	1%	15%	0.62µM*	0.88µM*
Cc1cccc(N2CCN(C(=O)C3N(C(C)C)C(=O)C34CCCCC4)CC2)c1 (stereo unspecified)	-8%	?	i	2%	?	.	.	.
Cc1ccc(-c2cccc(COc3cnc4c(ccn4CC(=O)O)c3)c2)c(C)c1	.	.	.	.	.	14%[49.3 µM]	7%[49.3 µM]	-13%[49.3 µM]
COc1cc(OC)cc(C(=O)Nc2ccccc2-c2nc3ccccc3s2)c1	.	.	.	.	.	12%	10%	-4%
Fc1ccc(-n2ncc3c(N4CCCCCC4)ncnc32)cc1	.	.	.	.	.	?	?	1.2µM*
CN(Cc1ccccc1)C(=O)c1cccc2c1CCN2C(=O)Nc1ccccc1	8.9µM*	?	0.79µM*	0%	?	16%	0.39µM*	0.28µM*
CSCc1nc(-c2ccncc2)nn1Cc1ccc2c(c1)OCO2	11µM*	?	4.5µM*	-13%	?	10%	19%	-13%
Cc1nn(-c2ccc(C(C)C)cc2)c(C)c1[C@@H]1C=C[C@@H](NC(=O)COCC(=O)O)C1	1%[70.6 µM]	-19%[172 µM]	35µM*	i	?	17%[49.3 µM]	13%[49.3 µM]	?
COc1ccc(-c2cc(N3CCCC(NC(=O)c4ccc5c(c4)OCO5)C3)n[nH]2)cc1 (stereo unspecified)	-20%	?	11µM*	?	?	24%	15%	?
